Results published in PubChem BioAssay AID624415 (National Center for Advancing Translational Sciences (NCATS), 2012).
Out of some 390,000 compounds screened, about 60 (0.02%) were called active. This is one part of a sample in which actives are shown more often than they occur. A number with no mark means an inactive call. Cut-off read from the data, not from the text of the source: active = activity change below about -50%; inconclusive = between about -30% and that limit; inactive = weaker than that.

Each molecule was assayed against Mucolipin-1 (Homo sapiens) (UniProt Q9GZU1) (assay: qHTS for Inhibitors of the Human Mucolipin Transient Receptor Potential 1 (TRPML1)). Conditions: TRPML1-inducible cells, Ca2+ dye fluorescence, FDSS; hits give low values; inhibition of EC80 agonist-evoked calcium signal.
Source text: Mutations of human Mucolipin transient receptor potential 1 (TRPML1) cause type IV mucolipidosis (ML4), a devastating neurodegenerative disease in young children. […] Currently, there is no treatment for ML4. […] Under physiological conditions, TRPMLs regulate membrane trafficking by transducing information about PI(3,5)P2 levels into changes in juxtaorganellar Ca2+, thereby triggering membrane fusion/fission events in the late endocytic pathways (endolysosomal trafficking). In addition, TRPML1 mediates release of Fe2+ from late endosomes and lysosomes, which is essential for cellular iron metabolism. Thus, impaired ion (Ca2+ and Fe2+) homeostasis underlies lysosomal dysfunction and ML4 phenotypes. In ML4 cells, the problem is twofold. First, defective Ca2+-dependent membrane trafficking due to TRPML1-deficiency causes accumulation of lipids and other bio-materials in the lysosome. The second strike comes from the lysosomal iron overload (due to impairment of TRPML1's Fe2+ conductivity), which converts the accumulated materials into the nondegradable (resistant to lysosomal degradation) lipofuscin (also called aging pigment) in the lysosome. Lipofuscin accumulation dramatically compromises the functions of lysosomes.
Niemann-Pick type C (NPC) disease is another lysosome storage disease (LSD) with severe neurodegeneration during the childhood. Currently, there is no cure for NPC. […] Thus, TRPML1 is likely to be an essential regulator of lysosome ion homeostasis. We specifically hypothesize that stimulating TRPML1's Fe2+/Ca2+ channel activity in the lysosome using synthetic agonists can alleviate neurodegeneration associated with ML4 or NPC.
To this end, a high throughput screen was developed in a miniaturized format to screen against the Molecular Libraries Small Molecule Repository (MLSMR) to find small molecules that act either as inhibitors or agonist against the TRPML1 channel.
NIH Chemical Genomics Center [NCGC]
NIH Molecular Libraries Probe Centers Network [MLPCN]
Assay Submitter (PI): Haoxing Xu, University of Michigan Ann Arbor
TRPML1-DL cells are dissociated from flasks, counted and, brought up to a density of 500,000 cells per mL of media containing a 1X Tet inducer. Using a Multidrop Combi, 3 uL of this cell solution is dispensed to each well of a 1536 TC treated, black, clear bottom hi base plate for a final cell density of 1,500 cells per well. The assay plates are incubated overnight (approximately 16 hours) at 37 degrees C and 5% CO2. Using a Multidrop Combi, 2 uL of ABD Ca8 no wash dye plus quencher is added to each well. The assay plates incubate at room temperature in the dark for 45-90 minutes. The assay plate is read on the FDSS using the following protocol: 10 second baseline read, 23 nL of compounds and controls are added using 1536 pintool, agonist read for 110 seconds, 1 uL EC80 addition (4 uM final 54-4 diluted in media), antagonist read for 110 seconds.
% is set by controls: 0 for no effect and ±100 for the full control effect.
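Note: stimulus is agonist 54-4 at its EC80 concentration.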

Sequence of Mucolipin-1 (Homo sapiens) (Q9GZU1 whole entry, looked up, the tested form may be a part): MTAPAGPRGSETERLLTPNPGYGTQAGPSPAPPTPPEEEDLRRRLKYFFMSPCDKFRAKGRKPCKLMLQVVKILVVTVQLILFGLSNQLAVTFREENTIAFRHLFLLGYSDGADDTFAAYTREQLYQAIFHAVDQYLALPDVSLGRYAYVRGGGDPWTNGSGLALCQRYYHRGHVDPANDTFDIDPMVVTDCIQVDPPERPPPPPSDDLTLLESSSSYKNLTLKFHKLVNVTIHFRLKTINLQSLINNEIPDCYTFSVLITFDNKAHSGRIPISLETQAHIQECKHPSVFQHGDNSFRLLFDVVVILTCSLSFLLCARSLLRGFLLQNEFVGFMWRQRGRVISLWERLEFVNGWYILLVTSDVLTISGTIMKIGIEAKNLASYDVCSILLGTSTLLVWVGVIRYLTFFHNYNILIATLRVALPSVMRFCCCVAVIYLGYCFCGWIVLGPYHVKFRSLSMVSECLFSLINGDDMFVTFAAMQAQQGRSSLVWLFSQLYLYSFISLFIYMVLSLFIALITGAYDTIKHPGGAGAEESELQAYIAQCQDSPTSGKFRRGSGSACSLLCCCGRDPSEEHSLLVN

| SMILES | activity change, negative = inhibition |
| --- | --- |
| CCC(=O)N1CCc2cc(Br)cc(S(=O)(=O)Nc3ccc(C)cc3C)c21 | 11.5% |
| Cc1ccc2ncc(C(=O)Nc3ccc(OC(F)(F)F)cc3)c(=O)n2c1 | 4.29% |
| CC1=C(C(=O)OCc2ccc(C)cc2)C(c2ccccc2Cl)CC(=O)N1 (centres undefined) | 31.3% |
| COc1cccc(CNC(=O)c2ccc3c(c2)N(Cc2ccc(C(F)(F)F)cc2)C(=O)c2ccccc2S3)c1OC | 37.3% |
| COc1ccc(-c2nc3sc(CCNS(=O)(=O)c4ccc(F)c(C)c4)c(C)n3n2)cc1 | 16.5% |
| Cc1ccc(Cl)cc1-n1ncc2c(N3CCC(C(N)=O)CC3)ncnc21 | 0.447% |
| CCOC(=O)CSC1=Nc2ccccc2C2=NC(CCC(=O)NCc3ccc(F)cc3)C(=O)N12 (centres undefined) | -10.5% |
| O=C(Nc1ccc2c(c1)OCO2)c1cc(-c2cccc(Cl)c2)on1 | 1.26% |
| COc1ccc(NC(=O)CSc2nc3ncccc3[nH]2)c(OC)c1 | -10.8% |
| CCOC(=O)c1cccc(NS(=O)(=O)c2cn(C)c(C)n2)c1 | 9.58% |
| Fc1ccccc1Oc1ncnc2c1oc1ccccc12 | -7.01% |
| Cc1ccccc1OCc1nc2c3cnn(-c4ccccc4F)c3ncn2n1 | -5.46% |
| COc1ccc(CNC(=O)c2cc3c(=O)[nH]c4ccccc4c3s2)cc1 | -6.35% |
| COc1ccc(NC(=O)c2ccc3nc(CCc4ccccc4)oc3c2)c(OC)c1 | 3.32% |
| COc1c(Cl)cc(C(=O)N(Cc2ccccc2F)C2CCS(=O)(=O)C2)cc1Cl (centres undefined) | -13.9% |
| Cc1ccc(-c2cnc(C3CC3)o2)cc1S(=O)(=O)Nc1cccc(C)c1C | 5.77% |
| C=C1CCN(Cc2ccc(OC)cc2)S(=O)(=O)c2ccccc21 | 57% |
| CCOC(=O)c1ccc(NC(=O)C2CC(=O)N(c3ccc(C(C)C)cc3)C2)cc1 (centres undefined) | -2.44% |
| C=C1CCN(C(CC(C)C)C(=O)N2CCOCC2)S(=O)(=O)c2ccccc21 (centres undefined) | -14.1% |
| CC(=O)Nc1ccc(NC(=O)C2CCCN(S(=O)(=O)c3ccc4c(c3)CCCC(=O)N4)C2)cc1 (centres undefined) | -7.84% |
| COc1ccc(C2CC(O)(c3ccccc3)Oc3cc(C)cc(C)c32)cc1 (centres undefined) | 9.65% |

| SMILES | activity change, negative = inhibition |
| --- | --- |
| COc1ccccc1-n1c(-c2ccc(C)cc2)cn2c3c(=O)n(C)c(=O)n(C)c3nc12 | -8.58% |
| COc1ccc(C2/C=C\CN(C(=O)c3ccc(C)cc3)C(Cc3ccccc3)C(=O)N2Cc2ccc(F)cc2)cc1 (centres undefined) | -1.58% |
| CCc1ccc(S(=O)(=O)Nc2cc3c(C(=O)OCc4ccccc4)c(C)oc3c3ccccc23)cc1 | 28.4% |
| COc1cc(Br)cc2cc(S(=O)(=O)c3ccccc3)c(=O)oc12 | 0.895% |
| CCN(CC)/[N+]([O-])=N/OCOC(=O)Cc1c(C)n(C(=O)c2ccc(Cl)cc2)c2ccc(OC)cc12 | 37.6% |
| Cn1c(=O)c(=O)n(C)c2cc(NC(=O)c3ccccc3Br)ccc21 | 18.3% |
| Cc1ccc(Cl)cc1NC(=O)CSc1nc2ccccc2nc1Cc1ccccc1 | 5.62% |
| CCc1ccc(CNC(=O)C2CCN(c3nn4cc(-c5ccc(F)cc5)nc4s3)CC2)cc1 | 20.9% |
| COc1cccc(C(=O)NC2=NC(c3ccc(N(C)C)cc3)CC(=O)N2)c1 (centres undefined) | 4.87% |
| C=COC(=O)N1CCN(/[N+]([O-])=N/Oc2ccc([N+](=O)[O-])cc2[N+](=O)[O-])CC1 | 5.96% |
| CCc1ccc(CNC(=O)c2ccc(CS(=O)c3ccc(Br)cc3)o2)cc1 (centres undefined) | 34.7% |
| COc1ccc(N2CCN(C(=O)C3CCCN(C(=O)c4cc5sccc5n4C)C3)CC2)cc1 (centres undefined) | -10.9% |
| O=C(O)c1ccc(Nc2nc(-c3ccccc3)c3cc(Br)ccc3n2)cc1 | 16.7% |
| CCN(CCCNC(=O)c1cc2c(=O)n(CC)c3ccccc3c2s1)Cc1ccccc1 | 14.6% |
| Cc1ccc(C)c(N2C(=O)N(Cc3c(F)cccc3Cl)c3ccccc3S2(=O)=O)c1 | -2.54% |
| CCc1cc2c(-c3ccccc3)cc(=O)oc2c2c1OCN(Cc1ccc(C)cc1)C2 | -21.9% |
| COc1ccc(Cl)cc1S(=O)(=O)Nc1cccc(C(=O)O)c1 | -0.499% |
| CCCS(=O)(=O)c1c(Nc2ccccc2C)sc(C(=O)c2ccccc2)c1N | 6.08% |
| Cc1ccc(Cn2cnc3c(cnn3C(C)(C)C)c2=O)c(F)c1 | 38.8% |
| COc1ccc(CC(=O)N2CC(=O)Nc3ccc(Br)cc3C2c2ccc(F)cc2)cc1OC (centres undefined) | 5.98% |
| COC(=O)c1cccc(NS(C)(=O)=O)c1 | -60.5% (active) |

| SMILES | activity change, negative = inhibition |
| --- | --- |
| CCCSc1ncc(Cl)c(C(=O)Nc2sc3c(c2C(=O)NCCOC)CCCC3)n1 | 20.3% |
| CCc1nnc(SCc2nc(-c3cccc(C)c3)oc2C)c2cc3sc(C)cc3n12 | -4.34% |
| COc1cc(OC)c2c(c1C(CCN1CCCCC1)c1ccc(N(C)C)cc1)OC(=O)CC2c1ccc(N(C)C)cc1 (centres undefined) | -9.58% |
| Cc1ccc2nc(CN3CCN(S(=O)(=O)c4ccc(C)c(C)c4)CC3)oc2c1 | -6.53% |
| O=C(Nc1ccc(OC(F)(F)F)cc1)c1cc2c(=O)n3ccccc3nc2s1 | 9.57% |
| Cc1ccc(C)c(Cn2c(CCCNC(=O)C3CCCCC3)nc3ccccc32)c1 | 22.7% |
| Cn1nnnc1SCCCNCc1ccc(Cl)cc1 | 25.2% |
| CCc1ccc(S(=O)(=O)c2nnn3c2nc(NCc2ccccc2OC)c2cc(Cl)ccc23)cc1 | 11.3% |
| CCOc1ccc(C2C(=O)N(C3CCCCC3)CC(=O)N2CCC2=CCCCC2)cc1OC (centres undefined) | -3.98% |
| O=C(NCCS(=O)(=O)N1CCN(c2ccc(F)cc2)CC1)c1ccccc1Br | -27.6% |
| Cc1cccc(C(=O)N2c3nc(-c4ccco4)nn3C3(CCCCC3)[C@@H]3CCCC[C@@H]32)c1 | -0.973% |
| CCn1c(C(=O)Nc2cc(Cl)ccc2C)cc2sc(Cl)cc21 | 16.9% |
| CCOC(=O)c1cccc(NS(=O)(=O)c2cc(-c3cnc(C)o3)ccc2OC)c1 | 21% |
| Cc1cc(OCC(=O)NCC2(N(C)C)CCCCC2)cc(C)c1Cl | -7.81% |
| Cc1ccc(Nc2nc(N)nc(CN3CCN(Cc4ccccc4)CC3)n2)cc1Cl | -62.2% (active) |
| COc1ccc(C2CC(=O)N(Cc3ccccc3C)c3c2c(C)nn3-c2nc(C)cc(C)n2)c(OC)c1 (centres undefined) | 35.7% |
| COc1ccc(C2/C=C\CN(Cc3ccco3)C(C)C(=O)N2Cc2ccc(F)cc2)cc1 (centres undefined) | 19.9% |
| Cc1ccc(NC(=O)Cc2ccc(NC(=O)N3CCCCc4ccccc43)cc2)cc1 | 8.17% |
| COc1ccc2ncc3c(-c4ccc(C)c(C)c4)nn(CC(=O)NC4CCCC4)c3c2c1 | 6.38% |
| CC(=O)Nc1ccc(NC(=O)c2cc3sccc3n2Cc2ccc(F)cc2)cc1 | 8.5% |
| O=C1CN(Cc2ccccc2)S(=O)(=O)c2ccccc21 | 2.64% |

| SMILES | activity change, negative = inhibition |
| --- | --- |
| CCOc1ccccc1CNC(=O)c1cnc2c(-c3ccc(OCC)c(OCC)c3)c(C)nn2c1C | -5.19% |
| COc1cccc(NC(=O)c2csnn2)c1 | -5.21% |
| CCN(CC)CCNC(=O)CN1N=C(c2ccc(OC)cc2)CCC1=O | -7.95% |
| Cc1ccccc1NC(=O)Cn1c(=O)n(CCc2ccccc2)c(=O)c2ccccc21 | -6.8% |
| COc1ccc(C(CCN2CCOCC2)c2c(OC)cc(OC)c3c2OC(=O)CC3c2ccc(OC)cc2)cc1 (centres undefined) | -3.63% |
| Cc1ccc(SCC(CC(C)C)N2CCN(CCc3ccccc3)CCC2=O)cc1 (centres undefined) | 35% |
| Cc1cc(C)cc(OCC(=O)Nc2c(C(=O)c3ccccc3)oc3ccccc23)c1 | -3.38% |
| C#CC(C)(CC)NC(=O)Cn1nnc(-c2ccc(OCc3c(F)cccc3Cl)cc2)n1 (centres undefined) | -6.13% |
| CC(=O)N1CCCc2cc(S(=O)(=O)Nc3ccc(Cl)cc3F)ccc21 | 0.189% |
| O=C(COc1ccccc1)NCc1ccc2c(c1)CCN2C(=O)c1ccc(F)cc1 | 25.6% |
| Cc1ccc(NC(=O)NC(C)c2c(-n3cccc3)sc(C)c2C)c(C)c1 (centres undefined) | 43% |
| CCc1ccc(-n2nc(C)c3c(C)cc(=O)n(CC(=O)Nc4ccc(F)cc4C)c32)cc1 | 1.68% |
| COC(=O)CC1Oc2ccccc2-n2cc(-c3ccccc3)nc21 (centres undefined) | 4.04% |
| C=C1CCN(C(CC(C)C)C(=O)NCc2cc(OC)c(OC)c(OC)c2)S(=O)(=O)c2ccccc21 (centres undefined) | 6.7% |
| Cc1cc(N2CCOCC2)nc2ccc(NC(=S)N3CCN(Cc4ccccc4)CC3)cc12 | -15.7% |
| N#Cc1ccccc1Cn1cnc2nc3c(cc2c1=O)CCCC3 | -15.7% |
| COc1ccc(Nc2ncc3c(n2)CCN(C(=O)OC(C)(C)C)C3)cc1 | -8.96% |
| CCC1=Nc2cc(C(=O)NCC(C)c3ccccc3)ccc2Sc2ccc(C)cc21 (centres undefined) | 12% |
| CCOc1ccc(C(=O)c2cn(Cc3ccc(F)cc3)c3ccc(F)cc3c2=O)cc1 | 34.7% |
| CCOc1ccc(CCNC(=O)c2cc3c(=O)n(C)c4ccccc4c3n2C)cc1 | -10.6% |
| Cc1c(NC(=O)C(C)(C)C)cccc1-c1nc2ccccc2s1 | -0.118% |
